Source: a collection of fitness landscapes (doi:10.1016/j.celrep.2020.107928)
The full ranking holds about 81,000 sequences; the median of “one-hybrid fitness for binding parS DNA” is about -0.17, and the highest 2% start at about 0.51. The entries come from a sample that favours the highest values as a whole.

B1: Caulobacter ParB omega fusion; a variant is named by its letters at X, in order, B8GW30 (parent)
chain: MESVVVGEPGMSEGRRGLGRGLSALLGEVDAAPAQAPGEQLGGSREAPIEILQRNPDQPRRTFREEDLEDLSNSIREKGVLQPILVRPSPDTAGEYQIVAGERAWRAAQRAGLKTVPIMVRELDDLAVLEIGIIENVQRADLNVLEEALSYKVLMEKFERTQENIAQTIGKSXSHVANXMRLLXLPDEVQSYLVSGELTAXHARAIAAAADPVALAKQIIEGGLSVRETEALARKAPNLSAGKSKGGRPPRVKDTDTQALESDLSSVLGLDVSIDHRGSTGTLTITYATLEQLDDLCNRLTRGI

Variants of: B1
Test: one-hybrid fitness for binding parS DNA (scaled: cognate 1, non-cognate 0); higher = stronger binding
Details: with parS DNA site
Procedure, shortened: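 Selection: bacterial one-hybrid in E. coli USO, HIS3 reporter with the site 19 bp from the promoter, 48 hours at 37°C on M9-minus-histidine plus 0.1 mM IPTG and 5 mM 3-AT. Libraries were Caulobacter ParB with four randomised specificity codons, sequenced on Illumina before and after selection. Fitness is the rescaled log change in variant-to-wild-type read ratio, anchored to the cognate and non-cognate sites.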

Variant	one-hybrid fitness for binding parS DNA
NTNE	≤ 0.2
HGYW	≤ 0.2
PCLT	≤ 0.2
RIYH	≤ 0.2
RIYS	1.07
RIYN	0.476
VRVS	≤ 0.2
VYCV	≤ 0.2
VANG	≤ 0.2
RVVH	≤ 0.2
RVVT	0.795
RVKT	0.761
RVVP	≤ 0.2
RVKD	≤ 0.2
RVKN	0.46
SDSY	≤ 0.2
RRMV	≤ 0.2
RIHF	≤ 0.2
RIHY	0.461
RIHG	1.02
RSHQ	≤ 0.2
RLHM	0.321
RLHQ	≤ 0.2
RDHG	≤ 0.2
RCHG	0.994
REHG	0.236

Variant	one-hybrid fitness for binding parS DNA
RPHG	≤ 0.2
RLHG	1.01
RSHG	1
CRRT	≤ 0.2
TFGN	≤ 0.2
FDPG	≤ 0.2
QNIS	≤ 0.2
FWAR	≤ 0.2
TTPY	≤ 0.2
NYDR	≤ 0.2
DKHC	≤ 0.2
YHHS	≤ 0.2
RHGT	0.832
RHGM	0.232
RHQT	0.853
RHCN	0.381
RHCD	≤ 0.2
RHQF	≤ 0.2
RHSY	0.41
RHSF	≤ 0.2
RHST	0.854
RHCT	0.766
RHQK	≤ 0.2
RHGF	≤ 0.2
WKSA	≤ 0.2
NGKG	≤ 0.2

Variant	one-hybrid fitness for binding parS DNA
MLAT	≤ 0.2
AQPR	≤ 0.2
VSSM	≤ 0.2
GPRN	≤ 0.2
MTAN	≤ 0.2
FTMR	≤ 0.2
TSLA	≤ 0.2
VLVS	≤ 0.2
TYKP	≤ 0.2
SNHT	≤ 0.2
RHYK	≤ 0.2
RHRT	0.788
RHWT	0.692
RHRY	0.473
RHWK	≤ 0.2
RHYN	0.448
RHYT	0.806
RHRM	0.277
RHWR	≤ 0.2
ITCG	≤ 0.2
LTNS	≤ 0.2
TGVT	≤ 0.2
VSLW	≤ 0.2
SSDD	≤ 0.2
